# From PubChem BioAssay
# Assay: HepG2 liver cancer cell viability effects, profiling panel, resazurin fluorescence, 24 h, PK04 Diversity Set (AID 1172); further: test concentration not given here
# Details: higher = more signal
row,SMILES,z-score
1,CCCCN1CC=CC23O[C@@H]4/C=C\CCCOC(=O)C4[C@H]2C(=O)N(CCCCCCO)[C@@H]3C1=O (stereo not given in full),0.646
2,COC(=O)[C@@]1(Cc2ccc(F)cc2)[C@H]2c3cc(C(=O)N(C)C)n(CCF)c3C[C@H]2CN1C(=O)c1ccccc1,0.0085
3,CCc1cccc(NC(=O)O[C@H]2[C@H](OC(=O)Nc3ccccc3-c3ccccc3)[C@H](OC(=O)Nc3ccccc3-c3ccccc3)[C@@H](OC)O[C@@H]2CO)c1,0.235
4,C=C(COC)C(=O)CC[C@H](OC(C)=O)c1ccccc1OCCO,-0.812
5,COC(=O)C(CC#Cc1ccc2c(c1)[C@]1(C(=O)N2)[C@H](c2ccc(OCCO)cc2)N2[C@H](c3ccccc3)[C@H](c3ccccc3)OC(=O)[C@H]2[C@@H]1C(N)=O)C(=O)OC,-0.156
6,COc1ccc([Si](C)(C)[C@H]2[C@H](CC(=O)N(CCO)Cc3ccccc3)O[C@@]3(C(=O)N(Cc4cccc(N5CCCCC5=O)c4)c4ccccc43)[C@@H]2C)cc1,-0.415
7,COCCCNC(=O)[C@@]1(Cc2ccccc2I)c2ccccc2C(=O)N(Cc2ccccc2C(F)(F)F)[C@H]1c1ccc(CO)cc1,0.331
8,CC[C@@H](O[Si](C#C[Si](C(C)C)(C(C)C)C(C)C)(C(C)C)C(C)C)c1cn([C@H](C)c2ccccc2)nn1,-0.0011
9,COCCOC(=O)N1C(=O)[C@@]2(c3cc(C#CCC(C(=O)OC)C(=O)OC)ccc31)[C@H](C(=O)N1CCc3cc(OC)c(OC)cc3C1)[C@H]1C(=O)O[C@H](c3ccccc3)[C@H](c3ccccc3)N1[C@@H]2c1ccccc1OCCO,1.11
10,CCCNC(=O)[C@@]1(Sc2ccc(C)cc2)CC(=O)N(Cc2cc(C(F)(F)F)cc(C(F)(F)F)c2)[C@@H]1c1ccc(CO)cc1,-0.258
11,Cc1ccc(S[C@]2(C(=O)NCc3ccccc3)CC(=O)N(Cc3ccccc3Cl)[C@@H]2c2ccc(CO)cc2)cc1,-1.46
12,CC1(C)OB(/C=C\CC(OC(=O)c2ccncc2)c2ccccc2)OC1(C)C (stereo not given),-0.159
13,COc1cc(Cc2cc3c(c(-c4ccccc4)n2)[Si](C(C)C)(C(C)C)OC3)cc(OC)c1OC,0.233
14,C=CCOC(=O)[C@H]1[C@@H]2C(=O)O[C@@H](c3ccccc3)[C@@H](c3ccccc3)N2[C@@H](c2ccc(OCCOC(=O)[C@@H]3C[C@@H]4C(=O)N[C@@H](Cc5ccccc5)C(=O)N4[C@@H]3c3ccc(O)cc3)cc2)[C@]12C(=O)Nc1ccc(I)cc12,-0.654
15,CC1C2C(CCCO)=CC(C3C(=O)N(C(N)=O)C(=O)C23)N1Cc1cccc(OC(F)(F)F)c1 (stereo not given),0.0337
16,COC(=O)[C@@]1(Cc2ccccc2)[C@H]2c3cc(C(=O)N(C)C)n(Cc4nc5ccccc5[nH]4)c3C[C@H]2CN1C(=O)c1ccccc1,1.17
17,CO[C@H]1O[C@H](CO)[C@@H](OC(=O)Nc2cccc(F)c2)[C@H](OC(=O)Nc2ccc3c(c2)OCO3)[C@@H]1OC(=O)Nc1ccc2c(c1)OCO2,-0.705
18,O=C1C2C=CC(C(O)c3ccccn3)N(Nc3ccc([N+](=O)[O-])cc3)C2C(=O)N1c1ccccc1 (stereo not given),-0.534
19,CC(C)N1C(=O)[C@@]2(Cc3ccccc31)c1ccccc1C(=O)N(Cc1ccccc1C(F)(F)F)[C@H]2c1ccc(CO)cc1,0.0887
20,CN1C2C=C(c3ccc(CO)cc3)C(C3C(=O)N(C(N)=O)C(=O)C32)C1C1CC1 (stereo not given),-0.41
21,CC(C)C[C@@H]1NC(=O)[C@@H]2C[C@H](C(=O)NCCCCCNC(=O)CS)[C@H](c3ccc(O)cc3)N2C1=O,0.432
22,CN(C)CCCCNC(=O)[C@H]1C[C@H]2C(=O)N[C@@H](CCCCN(C)C)C(=O)N2[C@H]1c1ccc(O)cc1,0.828
23,CCOC(=O)C[C@H]1[C@H](OC(=O)c2ccccc2-c2ccccc2)[C@@H](NC(=O)CC(C)C)c2cc(OCCCO)ccc2N1C(=O)c1ccccc1,0.928
24,CCCCCCc1nc(-c2ccc(OC)nc2)c(C)c2c1[Si](C(C)C)(C(C)C)OC2,0.167
25,COCCCNC(=O)[C@]1(Cc2ccccc2CN=[N+]=[N-])N=C(c2ccc(OCCCO)cc2)O[C@@H]1c1ccccc1N=[N+]=[N-],-1.99
